Sfp PPTase inh = blocks B. subtilis Sfp PPTase activity; Biochemical Sfp PPTase activity, qHTS; Q9F4F7; Potency, µM, for the others: largest response in the series, negative = inhibition, hits mostly inhibitors; AID 1490; hit rate 3.5% among 310,000;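 further: the enzyme is Sfp with the accession as filed and its product quenches rhodamine fluorescence; 0% = enzyme reaction without inhibitor and -100% = no enzyme wells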
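Sfp 15 nM + cpd, 15 min RT; start w/ rhodamine-CoA 5 uM, BHQ-2-YbbR 12.5 uM (final); 50 mM Hepes pH 7.6, 10 mM MgCl2, 0.01% NP-40, 0.01% BSA; read 525/598 nm at 0 and 30 min.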
VP16 counter = counter-screen for ROR gamma inhibitors: Gal4-VP16 reporter; Drosophila S2 Gal4-VP16 UAS-luciferase, luminescence, 20 h; Potency, µM (doses to about 53.6 µM), inactives show top-dose activity, negative = inhibition, actives largely listed as inhibitors; hit rate 3.5% among 310,000;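 further: Gal4-VP16 expression switched on by copper sulfate through the metallothionein promoter; nearly all actives have a fitted effect of over 50% in size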
RORg inh = inhibitors of mouse ROR gamma transcriptional activity. P51450. AID 2551. Drosophila S2 Gal4-RORgamma UAS-luciferase reporter, 20 h. hit rate 5.4% among 310,000. Potency, µM (top dose mostly 53.6 µM), without a hit: at the top dose activity change, negative = inhibition, actives largely listed as inhibitors; further: nearly all actives have a fitted effect of over 60% in size
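Compounds are pin-transferred onto Drosophila Schneider cells expressing a copper-inducible Gal4–ROR gamma transactivation domain fusion. After 1 hr, copper sulfate is added to 700 uM final; luciferase is read 20 hr later.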
PLK1 PBD block = PLK1 (human) polo-box domain binding inhibition; P53350; Plk1 PBD binding of FITC phosphopeptide, fluorescence polarization; Potency, µM, for inactives: max response, negative = inhibition, actives largely listed as inhibitors; hit rate 2.8% among 360,000; further: series mostly up to about 57 µM; nearly all actives have a fitted effect of over 65% in size
ALDH1A1 block = ALDH1A1 (human) enzyme inhibition. P00352. Potency, µM (series often up to 75.3 µM), without a hit: top-dose activity, negative = inhibition, actives largely listed as inhibitors. hit rate 7.3% among 220,000. Purified ALDH1A1, NADH fluorescence, propionaldehyde substrate. AID 1030; active means well fitted inhibition curve with a large enough effect, not every such curve was filed as active; inconclusive means small, poorly fitted or top-dose-only effect, or another doubt; inactive means no such curve, though single readings can be large or run the other way;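 further: plate controls were no enzyme wells and a reference inhibitor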
Target sequence (P00352 whole entry, looked up): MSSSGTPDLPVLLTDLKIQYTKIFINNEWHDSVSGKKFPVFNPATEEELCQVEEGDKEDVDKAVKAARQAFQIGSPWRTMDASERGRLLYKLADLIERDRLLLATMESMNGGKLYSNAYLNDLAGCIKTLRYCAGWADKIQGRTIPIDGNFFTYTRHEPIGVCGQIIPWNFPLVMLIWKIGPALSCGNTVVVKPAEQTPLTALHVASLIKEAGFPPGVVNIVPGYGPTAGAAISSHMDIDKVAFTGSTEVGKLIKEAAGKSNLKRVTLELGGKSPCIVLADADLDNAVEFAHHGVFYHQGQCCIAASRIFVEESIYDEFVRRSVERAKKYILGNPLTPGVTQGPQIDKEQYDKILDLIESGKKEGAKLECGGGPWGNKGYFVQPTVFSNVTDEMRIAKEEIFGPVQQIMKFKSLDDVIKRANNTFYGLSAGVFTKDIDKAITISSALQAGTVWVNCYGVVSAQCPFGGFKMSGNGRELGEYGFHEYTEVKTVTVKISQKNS
The depositor's hits bear a star; ? = inconclusive; nt = no result given; ! = a repeat was not active; [ ] = remark or other dose. Hits are enriched below; roughly 12% of the tested compounds scored in any of these assays. Unless noted, the call rests on the fitted dose curve; in most records, active means well fitted curve in the direction sought with a large enough effect; inconclusive means small, poorly fitted or top-dose-only effect, or another doubt; inactive means no such curve, though single readings can be large; an effect the other way counts as inactive or inconclusive. Unless noted, on the % scale 0 is the no-effect control and ±100 the full control effect; potency means the concentration at half of the fitted maximal effect.

SMILES | Sfp PPTase inh | VP16 counter | RORg inh | PLK1 PBD block | ALDH1A1 block
C/C(=N\NS(=O)(=O)c1ccc([N+](=O)[O-])cc1)c1cccs1 | 1% | -12% | 14% | 27µM* | 1%
Cc1ccc(S(=O)(=O)NCCSCc2ccco2)cc1 | -1% | -6% | 8% | -14% | 20µM*
COc1ccc(CN2C(=O)C(CC(=O)NCC3CCCCC3)CC(C(=O)N(C(C)C)C(C)C)=C2C)cc1 (stereo not drawn) | nt | nt | nt | 4% | nt
CC(OC(=O)/C=C/c1ccccc1)C(=O)Nc1cccc(C#N)c1 (stereo not drawn) | nt | nt | nt | -4% | nt
O=C(/C=C/c1ccc(-c2ccccc2)o1)c1ccccc1 | 16µM* | ? | ? | 10% | 12%
COc1ccc(-n2nnnc2CNC(=O)c2c(-c3ccccc3Cl)noc2C)cc1 | nt | nt | nt | -7% | nt
CCNC(=S)N/N=C/c1cc(Br)cc(Br)c1OC | 21% | 2.5µM* | 1.1µM* | 0% | 1%
Cc1cc(-n2c(C)cc(C(=O)CSc3ccc4c(c3)OCCO4)c2C)no1 | -15% | 7% | 42% | ? | -6%
O=C(CSc1nc2c([nH]c3ccccc32)c(=O)n1-c1cccc(Cl)c1)N1CCOCC1 | ? | ? | ? | -4% | 3%
COc1cccc(C(=O)OCCN2CCOCC2)c1 | 11% | -1% | -3% | -1% | 6%
S=C(c1ccc(-c2cccc(Cl)c2)o1)N1CCOCC1 | 20µM* | -1% | 4% | 19µM* | 11µM*
c1ccc(Cc2nnc3sc(-c4ccncc4)nn23)cc1 | -67% | -10% | 1% | ? | 7.9µM*
CCOc1ccc(/C=C2\SC(=S)N(Nc3ccccc3)C2=O)cc1OC | ? | ? | 40% | -11% | 3.2µM*
C/C=C1\C(=O)CC2C3CCC4=CC(=O)CC[C@]4(C)C3CC[C@]12C (stereo partly drawn) | -6% | 6% | 8% | nt | 4%
Cn1cccc1C(=O)Nc1nc(-c2ccccn2)cs1 | -70% | 4µM* | 1.6µM* | ? | 14µM*
Cc1cnc(C(=O)Nc2ccccc2-c2ccc(C)o2)cn1 | 50µM* | ? | 7.1µM* | -7% | 0%
Cn1cnc([N+](=O)[O-])c1S(=O)(=O)c1cccc(Cl)c1 | -27% | 5µM* | 2.8µM* | ? | ?
Cc1ccc(S(=O)(=O)N2CCC(=O)N([C@H](COCc3ccc(Cl)c(Cl)c3)Cc3ccccc3)CC2)cc1 | nt | nt | nt | 5% | nt
COC(=O)/C=C1\SC(=NC(=O)c2ccc(OC)cc2)NC1=O | -14% | -7% | -39% | -12% | nt
C=CCn1c(C)cc(-c2csc(NCC)n2)c1C | ? | 0% | 13% | ? | ?
CCC(C)NC(=O)CN(C1CCCCC1)S(=O)(=O)c1ccc(F)cc1 (stereo not drawn) | 11% | 3% | -16% | -5% | nt
CCOP(=O)(OCC)C(NC(=O)c1cccs1)c1ccccc1 (stereo not drawn) | 6% | 4% | -20% | -4% | nt
CNC(=O)c1nnsc1S(=O)(=O)c1ccc(Cl)cc1 | 7.1µM* | 0.4µM* | 0.56µM* | 12µM* | 2µM*
CC(C)(C)c1ccc(OC(=O)Cn2c(C(F)(F)F)nc3ccccc32)cc1 | 29% | -19% | 23% | ? | 5%
COc1ccc(N(C(C)=O)S(=O)(=O)c2cc(OC)ccc2OC)cc1 | 15% | -3% | 4% | -3% | 4%
SMILES | Sfp PPTase inh | VP16 counter | RORg inh | PLK1 PBD block | ALDH1A1 block
CN1C=CC(=C[N+](=O)[O-])N(C)C1=O | nt | nt | nt | 0% | nt
CC(C)NC(=O)Nc1ccc2c(c1)C(=O)N([C@@H](C)CO)C[C@H](C)[C@H](CN(C)S(=O)(=O)c1ccccc1)OCCCC[C@H](C)O2 | nt | nt | nt | -3% | nt
COc1ccccc1CNC(=O)CSc1nc2c(oc3ccccc32)c(=O)n1CC1CCCO1 (stereo not drawn) | nt | nt | nt | -4% | nt
CCOc1ccc(Cl)cc1/C=N/O | 5% | 1% | -5% | 4% | 7%
Cc1nc(Oc2ccccc2)c2ccccc2n1 | 3% | 1% | -27% | -2% | 6%
O=C(c1ccc2c3c(cccc13)CC2)C1CCCN(Cc2cccnc2)C1 (stereo not drawn) | -8% | 10% | 2% | -13% | ?
CC(C)(C)C(=O)COC(=O)CNC(=O)c1ccc(Oc2ccccc2)cc1 | 41% | -2% | 0% | 1% | ?
CCN(CC)CCN(C(=O)c1ccc2ccccc2c1)c1nc2cc3c(cc2s1)OCO3 | 45µM* | -13% | 34% | 1% | nt
c1ccc(-c2ccc(-c3nc(-c4ccncc4)no3)cc2)cc1 | 9% | -3% | 14% | -6% | 3%
Cc1ccc(-n2c(=O)[nH]c3c(C(N)=O)nc(-c4ccc(C)o4)nc32)cc1 | 45µM* | ? | ? | -13% | ?
CC1CCN(C(=S)NC(=O)C2CCCCC2)CC1 | 9% | ? | 13µM* | -1% | ?
COc1ccc(S(=O)(=O)Nc2ccc(F)c(Cl)c2)cc1OC | -2% | 7.1µM* | -16% | -1% | ?
O=C(CSc1ncn[nH]1)Nc1ccc(Cl)c(Cl)c1 | 18% | -6% | 39% | -7% | 4µM*
O=C(N=Nc1c(O)[nH]c2ccccc12)Nc1ccccc1 | nt | nt | nt | 3% | nt
CCN(CC)CC(=O)Nc1ccc(C)cc1Br | 21% | 17% | 5% | -4% | 13µM*
CC(=O)Nc1c([N+](=O)[O-])cc2[nH]c(=O)[nH]c2c1[N+](=O)[O-] | 20µM* | -11% | -1% | ? | 2%
CCCc1ccc(C2=Nn3c(nnc3C(C)C)SC2)cc1 | 22µM* | -17% | 30% | 11µM* | nt
CCCC(C)c1nnc(NC(=O)C(=O)OCC)s1 (stereo not drawn) | 20µM* | 0% | 1% | 11µM* | 7.9µM*
COc1ccc(OC)c(NC(=O)CSc2ncnc3c2cnn3-c2ccccc2Cl)c1 | 18% | 1.4µM* | ? | -1% | 16µM*
Cc1ccc(C(=O)NNC(=S)NCC2CCCO2)cc1[N+](=O)[O-] (stereo not drawn) | 22% | -22% | 5.6µM* | 2% | nt
FC(F)(F)c1cc(CN2CCC3(CCNCC3)CC2)cc(C(F)(F)F)c1 | 16% | -9% | -15% | nt | -6%
COc1ccc(-c2oc3ccccc3c2C(=O)OCc2ccc(O)cc2)cc1 | -1% | -12% | ? | 20% | nt
CO[C@H]1COC(=O)C/C=C\[C@@H](C)COC(=O)[C@@H](OCc2ccccc2)/C=C\[C@@H]1C | -3% | -7%[10 µM] | -16%[10 µM] | nt | 0%[13.5 µM]
C[C@H](CO)N1C[C@H](C)[C@H](CN(C)Cc2ccccc2)Oc2ncc(Br)cc2C1=O | nt | nt | nt | -9% | nt
COC(=O)C(=O)C/C(=N/Nc1ncnc2ccccc12)c1ccc(Cl)cc1 | 10% | ? | 11µM* | -2% | nt
CCOc1ccccc1C1C(C#N)=C(N)SC(N)=C1C#N | 45µM* | ? | -30% | -12% | 5%
O=C(Nc1nnc(CSCc2ccccc2F)s1)c1cccc([N+](=O)[O-])c1 | 13% | 5µM* | 4.5µM* | ? | 25µM*
